The source of these data is the supplement of paper PMC11001985.

Sequence of UniProt P51572 (P51572 whole entry): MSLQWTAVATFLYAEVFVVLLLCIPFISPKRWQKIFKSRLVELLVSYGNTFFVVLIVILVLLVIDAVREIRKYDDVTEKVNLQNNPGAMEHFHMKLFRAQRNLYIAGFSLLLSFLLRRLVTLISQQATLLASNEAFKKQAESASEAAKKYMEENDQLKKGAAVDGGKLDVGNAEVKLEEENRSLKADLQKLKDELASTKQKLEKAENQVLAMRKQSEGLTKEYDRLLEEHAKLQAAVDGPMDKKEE
Sequence of UniProt Q14980 (Q14980 whole entry): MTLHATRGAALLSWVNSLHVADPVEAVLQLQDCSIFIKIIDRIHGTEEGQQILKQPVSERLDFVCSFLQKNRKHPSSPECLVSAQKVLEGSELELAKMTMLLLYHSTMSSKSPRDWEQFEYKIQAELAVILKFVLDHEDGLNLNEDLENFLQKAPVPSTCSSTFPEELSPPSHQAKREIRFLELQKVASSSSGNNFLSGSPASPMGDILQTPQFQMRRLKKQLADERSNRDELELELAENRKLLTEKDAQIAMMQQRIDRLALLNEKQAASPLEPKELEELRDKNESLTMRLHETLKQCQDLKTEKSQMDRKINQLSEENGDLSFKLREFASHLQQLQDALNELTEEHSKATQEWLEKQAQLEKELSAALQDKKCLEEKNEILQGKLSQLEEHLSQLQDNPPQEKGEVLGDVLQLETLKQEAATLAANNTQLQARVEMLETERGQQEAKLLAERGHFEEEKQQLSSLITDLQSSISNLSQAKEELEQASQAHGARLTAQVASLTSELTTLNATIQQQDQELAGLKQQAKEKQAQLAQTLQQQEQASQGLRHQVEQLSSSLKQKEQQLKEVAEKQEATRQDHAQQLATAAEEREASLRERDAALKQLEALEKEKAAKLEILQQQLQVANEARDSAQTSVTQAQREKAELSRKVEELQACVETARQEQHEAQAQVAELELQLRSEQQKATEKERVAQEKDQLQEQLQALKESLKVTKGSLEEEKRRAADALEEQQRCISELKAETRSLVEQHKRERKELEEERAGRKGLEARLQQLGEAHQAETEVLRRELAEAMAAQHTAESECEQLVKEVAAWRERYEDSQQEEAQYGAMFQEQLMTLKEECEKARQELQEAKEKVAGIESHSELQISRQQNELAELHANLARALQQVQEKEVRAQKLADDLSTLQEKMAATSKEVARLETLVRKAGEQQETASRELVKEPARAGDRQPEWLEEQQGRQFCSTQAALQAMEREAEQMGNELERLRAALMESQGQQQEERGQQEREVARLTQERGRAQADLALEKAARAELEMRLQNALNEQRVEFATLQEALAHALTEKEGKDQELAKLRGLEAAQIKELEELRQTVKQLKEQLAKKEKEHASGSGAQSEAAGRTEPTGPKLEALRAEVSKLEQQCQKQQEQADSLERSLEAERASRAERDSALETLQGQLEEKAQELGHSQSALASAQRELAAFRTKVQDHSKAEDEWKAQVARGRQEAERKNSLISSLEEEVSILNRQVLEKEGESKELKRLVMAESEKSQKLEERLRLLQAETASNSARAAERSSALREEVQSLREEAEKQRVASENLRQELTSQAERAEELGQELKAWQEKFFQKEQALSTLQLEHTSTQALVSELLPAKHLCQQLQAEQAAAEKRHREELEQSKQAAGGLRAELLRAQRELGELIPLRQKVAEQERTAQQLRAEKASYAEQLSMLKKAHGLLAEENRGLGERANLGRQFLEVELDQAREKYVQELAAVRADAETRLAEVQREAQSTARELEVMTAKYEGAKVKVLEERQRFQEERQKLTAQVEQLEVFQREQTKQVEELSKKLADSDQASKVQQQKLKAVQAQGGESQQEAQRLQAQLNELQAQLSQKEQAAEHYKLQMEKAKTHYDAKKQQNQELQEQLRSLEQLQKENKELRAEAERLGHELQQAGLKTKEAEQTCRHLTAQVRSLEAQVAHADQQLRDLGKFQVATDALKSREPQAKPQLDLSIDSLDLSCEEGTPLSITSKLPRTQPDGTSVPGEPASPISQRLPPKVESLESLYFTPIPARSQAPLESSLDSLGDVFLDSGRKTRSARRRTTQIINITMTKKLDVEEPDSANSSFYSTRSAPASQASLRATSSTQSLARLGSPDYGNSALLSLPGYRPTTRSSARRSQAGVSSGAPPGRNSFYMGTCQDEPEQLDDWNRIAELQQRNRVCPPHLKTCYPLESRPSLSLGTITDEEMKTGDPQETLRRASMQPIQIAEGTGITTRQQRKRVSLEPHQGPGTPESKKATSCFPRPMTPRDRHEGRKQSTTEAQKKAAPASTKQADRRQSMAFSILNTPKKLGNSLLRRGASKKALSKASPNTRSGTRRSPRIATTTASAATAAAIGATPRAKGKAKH
Sequence of UniProt Q8WUM4 (Q8WUM4 whole entry): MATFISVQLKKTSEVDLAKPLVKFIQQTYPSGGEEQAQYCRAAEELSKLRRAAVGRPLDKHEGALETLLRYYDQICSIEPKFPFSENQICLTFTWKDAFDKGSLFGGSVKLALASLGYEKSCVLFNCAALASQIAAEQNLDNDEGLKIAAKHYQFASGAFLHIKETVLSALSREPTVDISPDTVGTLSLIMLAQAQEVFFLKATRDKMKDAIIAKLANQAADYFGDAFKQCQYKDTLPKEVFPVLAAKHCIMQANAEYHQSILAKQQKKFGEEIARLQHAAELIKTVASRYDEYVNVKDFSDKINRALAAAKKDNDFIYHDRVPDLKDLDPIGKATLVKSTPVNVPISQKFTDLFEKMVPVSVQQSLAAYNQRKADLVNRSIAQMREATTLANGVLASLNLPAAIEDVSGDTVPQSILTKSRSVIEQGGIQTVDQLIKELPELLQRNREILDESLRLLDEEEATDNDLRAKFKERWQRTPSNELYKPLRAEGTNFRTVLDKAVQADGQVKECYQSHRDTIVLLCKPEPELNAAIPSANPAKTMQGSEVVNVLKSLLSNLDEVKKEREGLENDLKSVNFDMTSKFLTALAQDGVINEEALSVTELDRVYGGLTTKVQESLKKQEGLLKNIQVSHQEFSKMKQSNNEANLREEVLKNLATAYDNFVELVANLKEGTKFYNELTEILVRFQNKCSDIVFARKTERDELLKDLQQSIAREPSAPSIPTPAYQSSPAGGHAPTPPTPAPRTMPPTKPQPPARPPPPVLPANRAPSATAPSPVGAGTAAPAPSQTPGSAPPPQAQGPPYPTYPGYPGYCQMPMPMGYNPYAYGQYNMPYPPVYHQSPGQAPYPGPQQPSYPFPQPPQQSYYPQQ
Sequence of UniProt P08670 (P08670 whole entry): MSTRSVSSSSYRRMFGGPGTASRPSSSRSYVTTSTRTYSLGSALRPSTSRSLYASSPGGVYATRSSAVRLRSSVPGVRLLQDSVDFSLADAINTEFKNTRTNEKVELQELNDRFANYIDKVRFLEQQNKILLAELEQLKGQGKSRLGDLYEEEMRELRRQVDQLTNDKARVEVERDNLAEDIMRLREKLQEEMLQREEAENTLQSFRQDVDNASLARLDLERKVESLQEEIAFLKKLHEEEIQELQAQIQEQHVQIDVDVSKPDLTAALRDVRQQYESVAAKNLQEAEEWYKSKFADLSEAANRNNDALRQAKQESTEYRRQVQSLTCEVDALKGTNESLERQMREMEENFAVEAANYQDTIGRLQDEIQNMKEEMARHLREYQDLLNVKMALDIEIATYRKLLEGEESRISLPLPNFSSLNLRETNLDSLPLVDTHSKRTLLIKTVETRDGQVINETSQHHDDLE
Sequence of UniProt Q13308 (Q13308 whole entry): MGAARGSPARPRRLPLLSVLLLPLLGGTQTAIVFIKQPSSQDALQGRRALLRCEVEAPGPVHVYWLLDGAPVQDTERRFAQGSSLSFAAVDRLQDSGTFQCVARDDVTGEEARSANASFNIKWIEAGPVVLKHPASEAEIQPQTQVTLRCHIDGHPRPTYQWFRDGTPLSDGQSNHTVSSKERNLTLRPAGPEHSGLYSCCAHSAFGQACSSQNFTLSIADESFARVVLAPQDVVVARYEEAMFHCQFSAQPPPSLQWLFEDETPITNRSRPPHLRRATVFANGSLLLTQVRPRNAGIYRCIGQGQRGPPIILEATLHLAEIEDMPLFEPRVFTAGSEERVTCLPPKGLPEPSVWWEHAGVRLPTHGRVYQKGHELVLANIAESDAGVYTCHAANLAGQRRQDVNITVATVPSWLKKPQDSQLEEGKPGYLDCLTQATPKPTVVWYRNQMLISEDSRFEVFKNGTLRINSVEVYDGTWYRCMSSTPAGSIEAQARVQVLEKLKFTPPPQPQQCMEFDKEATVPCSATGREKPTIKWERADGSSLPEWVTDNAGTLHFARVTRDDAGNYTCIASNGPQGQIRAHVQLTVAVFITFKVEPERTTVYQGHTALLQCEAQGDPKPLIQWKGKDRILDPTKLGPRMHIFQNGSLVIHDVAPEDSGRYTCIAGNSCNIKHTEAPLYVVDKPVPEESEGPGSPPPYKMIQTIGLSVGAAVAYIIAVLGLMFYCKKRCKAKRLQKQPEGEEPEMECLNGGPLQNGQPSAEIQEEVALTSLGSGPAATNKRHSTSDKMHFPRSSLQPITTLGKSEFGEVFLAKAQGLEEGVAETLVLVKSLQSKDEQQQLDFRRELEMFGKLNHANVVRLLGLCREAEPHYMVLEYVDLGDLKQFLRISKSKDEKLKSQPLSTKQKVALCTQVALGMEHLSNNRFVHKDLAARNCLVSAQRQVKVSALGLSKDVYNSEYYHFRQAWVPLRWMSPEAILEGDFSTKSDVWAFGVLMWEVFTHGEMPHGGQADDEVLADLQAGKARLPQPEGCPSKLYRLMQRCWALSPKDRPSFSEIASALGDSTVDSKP
Sequence of UniProt P12429 (P12429 whole entry): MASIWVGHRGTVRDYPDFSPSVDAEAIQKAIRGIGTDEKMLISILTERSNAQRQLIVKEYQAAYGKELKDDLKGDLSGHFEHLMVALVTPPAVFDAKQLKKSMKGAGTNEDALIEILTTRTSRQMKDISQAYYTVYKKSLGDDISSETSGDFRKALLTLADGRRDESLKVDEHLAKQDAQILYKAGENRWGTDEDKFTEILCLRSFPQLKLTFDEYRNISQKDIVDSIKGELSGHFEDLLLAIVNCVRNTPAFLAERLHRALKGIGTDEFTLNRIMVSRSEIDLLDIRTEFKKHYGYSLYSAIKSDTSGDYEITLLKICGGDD

Compound in the experiment: C#CCNC(=O)CCSSCCC(=O)NCCc1ccc(C=O)c(C=O)c1
Kind of experiment: lysine labeling ratio R10:1 (500 µM / 50 µM probe), SILAC-ABPP in living cells; higher = lower intrinsic lysine reactivity toward the probe, active = 2 or less. The settings on record: HeLa; probe concentrations 500 vs 50 µM. Put shortly:
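Each lysine carries an R value: the filtered median of MS1 peptide ratios of high probe to low probe, with the median then taken over forward and reverse replicates. These came from living SILAC light and heavy HeLa cells in PBS at room temperature labelled with an alkyne-tagged, disulfide-linked lysine probe at 500 µM or 50 µM, in forward and reverse swaps. The lysates were mixed, clicked to biotin-azide, trypsin-digested, captured on neutravidin, released by DTT, alkylated and run by LC-MS/MS on a TIMS-TOF Pro. The highest value allowed is 20.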
For the target “BCAP31 (lysine site: K204) (UniProt P51572)”, the “lysine labeling ratio R10:1” value was 1.82 (active).

As for “HMGN2 (lysine site: K18) (UniProt P05204)”, the “lysine labeling ratio R10:1” value was 2.09 (inactive).

For “PDCD6IP (lysine site: K640) (UniProt Q8WUM4)”, the “lysine labeling ratio R10:1” value was 0.892 (active).

On to “PTK7 (lysine site: K518) (UniProt Q13308)”, for which the “lysine labeling ratio R10:1” value was 1.76 (active).

In the case of “VDAC1 (lysine site: K274) (UniProt P21796)”, the “lysine labeling ratio R10:1” value was 0.919 (active).

On to “ATAD3B (lysine site: K183) (UniProt Q5T9A4)”, for which the “lysine labeling ratio R10:1” value is 1.8 (active).

Turning to “ANXA3 (lysine site: K263) (UniProt P12429)”, the “lysine labeling ratio R10:1” value is 1.92 (active).

As for “VIM (lysine site: K445) (UniProt P08670)”, the “lysine labeling ratio R10:1” value was 10.9 (inactive).

For the target “DSG2 (lysine site: K141) (UniProt Q14126)”, the “lysine labeling ratio R10:1” value is 4.68 (inactive).

As for “PRDX2 (lysine site: K119) (UniProt P32119)”, the “lysine labeling ratio R10:1” value is 2 (active).

As for “CCT8 (lysine site: K326) (UniProt P50990)”, the “lysine labeling ratio R10:1” value is 3.67 (inactive).

Regarding “FLNA (lysine site: K1164) (UniProt P21333)”, the “lysine labeling ratio R10:1” value is 1.16 (active).

With “DSTN (lysine site: K132) (UniProt P60981)”, the “lysine labeling ratio R10:1” value was 1.32 (active).

As to UniProt P25705 (lysine site: K194), the “lysine labeling ratio R10:1” value was 1.81 (active).

“ITGAV (lysine site: K400) (UniProt P06756)”: the “lysine labeling ratio R10:1” value was 0.958 (active).

Turning to “RPL35A (lysine site: K45) (UniProt P18077)”, the “lysine labeling ratio R10:1” value is 1.38 (active).

For the target “AHNAK (lysine site: K5443) (UniProt Q09666)”, the “lysine labeling ratio R10:1” value is 0.97 (active).

In the case of “CDCP1 (lysine site: K592) (UniProt Q9H5V8)”, the “lysine labeling ratio R10:1” value was 3.49 (inactive).

For the target “KIRREL (lysine site: K67) (UniProt Q96J84)”, the “lysine labeling ratio R10:1” value is 0.92 (active).

For “MYH9 (lysine site: K1673) (UniProt P35579)”, the “lysine labeling ratio R10:1” value was 5.57 (inactive).

As to UniProt Q9BZM4 (lysine site: K158), the “lysine labeling ratio R10:1” value is 2.74 (inactive).

Turning to “NCL (lysine site: K467) (UniProt P19338)”, the “lysine labeling ratio R10:1” value was 0.565 (active).

Regarding “FSCN1 (lysine site: K74) (UniProt Q16658)”, the “lysine labeling ratio R10:1” value was 1.36 (active).

For UniProt P62851 (lysine site: K66), the “lysine labeling ratio R10:1” value is 2.69 (inactive).

For the target “KRT18 (lysine site: K417) (UniProt P05783)”, the “lysine labeling ratio R10:1” value was 10.9 (inactive).

“PDIA4 (lysine site: K145) (UniProt P13667)”: the “lysine labeling ratio R10:1” value was 0.551 (active).

In the case of “LDLR (lysine site: K518) (UniProt P01130)”, the “lysine labeling ratio R10:1” value was 1.72 (active).

As for “ALDOA (lysine site: K111) (UniProt P04075)”, the “lysine labeling ratio R10:1” value was 4.71 (inactive).

For “ACOT7 (lysine site: K198) (UniProt O00154)”, the “lysine labeling ratio R10:1” value was 2.95 (inactive).

Regarding “FSCN1 (lysine site: K399) (UniProt Q16658)”, the “lysine labeling ratio R10:1” value was 3.81 (inactive).

Turning to “ACSL3 (lysine site: K222) (UniProt O95573)”, the “lysine labeling ratio R10:1” value is 2.52 (inactive).

In the case of “ITGA1 (lysine site: K81) (UniProt P56199)”, the “lysine labeling ratio R10:1” value was 2.7 (inactive).

Take “DAG1 (lysine site: K500) (UniProt Q14118)”: the “lysine labeling ratio R10:1” value was 4.65 (inactive).

On to “CCT4 (lysine site: K395) (UniProt P50991)”, for which the “lysine labeling ratio R10:1” value was 3.34 (inactive).

Take “MICA (lysine site: K94) (UniProt Q29983)”: the “lysine labeling ratio R10:1” value is 2.63 (inactive).

On to “XRCC5 (lysine site: K481) (UniProt P13010)”, for which the “lysine labeling ratio R10:1” value was 1.45 (active).

“NUMA1 (lysine site: K751) (UniProt Q14980)”: the “lysine labeling ratio R10:1” value is 2.82 (inactive).

UniProt P62913 (lysine site: K52): the “lysine labeling ratio R10:1” value is 2.77 (inactive).

For UniProt Q8N441 (lysine site: K30), the “lysine labeling ratio R10:1” value was 3.03 (inactive).

Turning to “CSPG4 (lysine site: K831) (UniProt Q6UVK1)”, the “lysine labeling ratio R10:1” value was 5.17 (inactive).
